From PubChem BioAssay
Many of the other results were omitted from the sample, so hits are more common in it than they were.
Pf Dd2 inh = inhibitors of Plasmodium falciparum Dd2 growth. AID 1347417. Potency, µM (top dose mostly 28.9 µM), for the others: at the highest dose activity, negative = inhibition, hits mostly inhibitors. 120,000 compounds, 4.3% hits. P. falciparum Dd2 growth, SYBR Green, 72 h; active = well fitted inhibition curve with a large enough effect;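 note: plate controls were DMSO vehicle for no effect and reference drug for full effect; nearly all actives have a fitted effect of over 65% in size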
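Readout: SYBR Green fluorescence, 485 nm excitation, 535 nm emission, after ~16 h lysis at 37C. Before that, Dd2-infected red cells (2.5% hematocrit) grew 72 h with compound, 29 uM top final concentration.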
Active calls of the source: *; i = inactive; [ ] = remark or other dose. Potency is the fitted concentration of half-maximal effect.

SMILES	Pf Dd2 inh
CC(=O)N1CCC2(CC1)CN(C(=O)CCC(=O)O)Cc1ccccc1O2	20%
COc1ccc(-c2cc(N3CCC(NC(=O)c4ccc(Br)cc4)C3)n[nH]2)cc1 (centres undefined)	-22%
O=C(CN1CC2CC(C1)[C@H]1CCCC(=O)N1C2)NCc1ccccc1F (some centres undefined)	-12%
CN(Cc1ccc(-c2ccccc2)cc1)C(=O)Nc1ccccc1	-3%[44.1 µM]
O=C(NCc1ccncc1)c1cn(C2CN(C(=O)C3CC3)C2)nn1	21%
COc1ccc(NC(=O)N2CCC3(CC2)N(CC2CC2)C(=O)CS3=O)cc1 (centres undefined)	-8%
CC(C)c1ccc(NC(=O)CSC2=Nc3ccccc3C3=NC(CCC(=O)NC4CCCCC4)C(=O)N23)cc1 (centres undefined)	86%
COc1cccc(Cn2c(=O)n(CC3CCC(C(=O)NC(C)C)CC3)c(=O)c3sccc32)c1 (centres undefined)	-8%
COc1cc(F)ccc1-c1ccnc2nc(C3CCCCC3)nn12	-17%
COc1ccccc1OCCNC(=O)CCC1CCN(C(=O)c2ccccc2)CC1	-23%
CC(C)c1noc(-c2cn(C3CCN(C(=O)c4cccc(C(F)(F)F)c4)C3)nn2)n1 (centres undefined)	10µM*
CCCN1CCN(C(=O)CN2CC3CC(C2)[C@H]2CCCC(=O)N2C3)CC1 (some centres undefined)	-18%
O=C(Cn1cncn1)N1CCN(Cc2ccccn2)[C@@H]2CS(=O)(=O)C[C@@H]21	2%
COc1cc(C(=O)Nc2nc3c(s2)Cc2c(Br)ccc(OC)c2-3)cc(OC)c1OC	3.2µM*
Cc1ccc(CN2CC[C@H]3C(=O)NCCCCCCN(Cc4ccncc4)[C@@H]3C2)o1	-13%
CCCC(=O)N1C[C@@H]2CCCN3CCC[C@@H]([C@H]23)[C@H]1CCCC(=O)N1CCOCC1	-10%
CCc1ccc(Oc2c(C(F)(F)F)oc3c(CN4CCC(C)CC4)c(O)ccc3c2=O)cc1	0.32µM*
COc1cccc(-c2n[nH]c3c2CC(=O)N(Cc2ccccc2F)C3)c1OC	i
COc1ccc(Cn2c(C(=O)O)c(CNCCc3cc(OC)ccc3OC)c3ccc(C)cc32)cc1	8.9µM*
Cc1ccc(CNC(=O)CN(c2ccc(C)cc2)S(=O)(=O)c2c(C)nn(C)c2C)cc1	29%
CCOC(=O)c1c(C)oc2nc(C)nc(N3CCN(c4cc(Cl)ccc4C)CC3)c12	8.9µM*
O=c1c2nc(-c3cccc(C(F)(F)F)c3)ccc2ncn1Cc1ccccn1	-8%[44.1 µM]
Cc1ccccc1C(=O)Nc1ccnn1C1CCN(C(=O)C2(C(N)=O)CC2)CC1	-12%
COc1cccc(CNC(=O)[C@@H]2C[C@@H](O)CN2C2CCN(C(=O)C3CCCC3)CC2)c1	i
COc1ccc(C(=O)N[C@@H]2CCC[C@@H]2C(=O)Nc2cc(F)ccc2C)cn1	11%
SMILES	Pf Dd2 inh
COCCCNc1ccc2nnc(-c3ccc(C)cn3)n2n1	i
CCCN1C(=O)Cc2cc(C(=O)NCc3ccco3)ccc21	-19%
O=C(C1CC(=O)N(c2n[nH]c3ccccc23)C1)N1CCSCC1 (centres undefined)	-9%
Cc1ccc(OCC(=O)N2CCCCCC2c2nc(C)no2)cc1 (centres undefined)	-12%
O=C(Cn1c(-c2cccs2)cc2ccccc21)NCCCN1CCN(c2cccc(Cl)c2)CC1	11µM*
CC(C)C[C@H](NC(=O)Cn1nc2c(cc1=O)CCCCC2)c1nnc2ccccn12	-8%
COc1ccc(C)cc1-n1c(-c2ccc(Cl)cc2)cc2c1CC(C)(C)CC2=O	1µM*
Cn1nccc1C(=O)N1CCC(c2noc(-c3ccccc3)n2)C1 (centres undefined)	23%[5.79 µM]
O=C([C@@H]1C[C@H](Oc2ccccc2)CN1C(=O)C1(c2ccccc2)CC1)N1CCCC1	1.8µM*
CC(C)(C)n1nnnc1C1CC2(CCOCC2)C(=O)N1Cc1ccccc1F (centres undefined)	72%
COc1ncccc1CNC[C@H]1Cn2c(-c3ccc(F)cc3)cnc2CO1	25µM*
COc1ccc(N2CC3(C2)CN(c2ccccc2)C(=O)O3)cc1OC	24%[44.1 µM]
CCc1nc2c(c(-c3ccc(Cl)cc3)n1)CN(Cc1cccc(OC)c1)CC2	10µM*
CCCN(CCC)CC(O)Cn1cc(/C=C/C(=O)c2ccc(Br)cc2)c2ccccc21 (centres undefined)	3.2µM*
CCn1cc(S(=O)(=O)N2CCC3(CC2)CC(N(C)Cc2ccccc2)CCO3)cn1 (centres undefined)	i
CC(C)C(=O)N1CCC(Oc2ncccc2C(=O)N2CCCCC2)C1 (centres undefined)	-9%
O=C(COc1ccccc1)N(Cc1cccnc1)c1nc2ccc(Cl)cc2s1	-21%
Cn1cc(CN2CCNc3cc(Nc4cccnc4)ncc3C2)cn1	-1%[44.1 µM]
O=C(CN1C(=O)COc2ccc(C(=O)COc3ccc(F)cc3)cc21)Nc1ccccc1	i
O=S(=O)(Nc1nc2n(n1)C(c1ccccc1)C=C(c1ccc(Cl)cc1)N2)c1ccccc1 (centres undefined)	27%
O=C(c1ccco1)N1CCCC(CCc2cccc(F)c2)C1 (centres undefined)	-10%
CCNC(=O)N[C@H]1[C@H](O)[C@H](O)C[C@@H]1C1CCCCC1	-19%[44.1 µM]
O=C(Nc1cccc(F)c1)N1CCC(O)(c2csc(CN3CCc4ccccc4C3)n2)CC1	-3%
COc1ccc(-c2nc(CN3CCC(C(=O)NCCCN4CCN(c5ccccc5F)CC4)CC3)c(C)o2)cc1OC	10µM*
Cc1ccc(OCCN(C)Cc2cc(C#CCO)cs2)c(C)c1	8%
SMILES	Pf Dd2 inh
O=C(c1ccsc1)N1CCC2(CC1)CC(N(C(=O)c1ccccc1)C1CC1)CCO2 (centres undefined)	-10%
COc1ccc(-c2nc(C)nc3c2CCN(C(=O)c2ccccn2)CC3)cc1	0%
CCCCC1C=CCN1S(=O)(=O)c1cccc(C(=O)NCC(F)(F)F)c1 (centres undefined)	-25%
O=C(c1nc(-c2cccc(C(F)(F)F)c2)c2ccccn12)N1CCOCC1	-12%
CCn1cc(CN2C[C@@H](COc3ccccc3)[C@H](C(N)=O)C2)cn1	-13%
Cc1ocnc1C(=O)NC1CC(=O)N(CCc2ccc(F)cc2)C1 (centres undefined)	-5%
O=C(NC1CC(=O)N(c2ccccc2)C1)c1ccc(S(=O)(=O)N2CCOCC2)cc1 (centres undefined)	i
COc1cccc(CC(=O)N2CCOCCNC(=O)[C@@H]3CCCC[C@@H]32)c1	i
CN1CCC(N2CC[C@H](c3nc4ccccc4[nH]3)C2)CC1	23%[44.1 µM]
COc1ccc2c(c1)c(=O)c(C(=O)c1ccc(Cl)cc1)cn2CC(=O)Nc1ccc2c(c1)OCO2	6%
Cc1ccc(C2Cn3nnc(C(=O)Nc4ccc(Br)cc4)c3CO2)cc1 (centres undefined)	8%
O=C(Nc1ccc(N2CCC(NCC(c3ccncc3)N3CCOCC3)CC2)cc1)C1CCCC1 (centres undefined)	-9%
COC[C@H]1C[C@@H](NC(=O)C(C)C)[C@H](O)[C@@H]1O	36%[44.1 µM]
O=C(NCc1ccccc1)C1COC2(CCN(C(=O)c3ccco3)CC2)N1C(=O)c1ccco1 (centres undefined)	i
COc1cc(=O)n2c(c1C(=O)Nc1ccc(C)cc1)CCCC2	i
CCn1cc(S(=O)(=O)c2ccc(C)cc2C)c(=O)c2cc(F)c(N3CCCCC3)cc21	11µM*
Cc1nn(-c2ccccc2)c(C)c1[C@@H]1C=C[C@@H](NCc2cccc(C#N)c2)C1	i
CCN1CC2(CCN(C(=O)CC(Cc3ccccc3)c3ccco3)CC2)CC1=O (centres undefined)	-5%
